The text below walks through data of PubChem BioAssay (EPA / NIEHS).

Holding throughout (settings): mRNA level, 48 h; actives raise or lower the signal
Read-out in experiment [1]: ABC Transporter (ABCC2), ABCC2 (gene 1244)
Description: LTEA_HepaRG_ABCC2: Life Technologies and Expression Analysis (LTEA) Assay for ABC Transporter (ABCC2) using HepaRG (AID 2283464). In a few lines: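 Gene expression of ABCC2 was determined by qRT-PCR in HepaRG cells exposed 48 h to chemicals (highest 100 uM, half-log dilutions). Activity was fitted in both directions relative to 0.5% DMSO vehicle.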

Read-out in experiment [2]: Broad substrate specificity ATP-binding cassette transporter ABCG2 (Homo sapiens) (UniProt Q9UNQ0)
Description: LTEA_HepaRG_ABCG2: Life Technologies and Expression Analysis (LTEA) Assay for ABC Transporter (ABCG2) using HepaRG (AID 2283465). The gist of the method: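 HepaRG, 48 h exposure, 8-pt half-log series from 100 uM, 0.5% DMSO vehicle, duplicates. Readout: ABCG2 transcript by qRT-PCR (Fluidigm array), housekeeping-normalized; bidirectional curve fit relative to DMSO baseline.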

Read-out in experiment [3]: Peroxisomal acyl-coenzyme A oxidase 1 (ACOX1) gene, ACOX1 (gene 51)
Briefly: LTEA_HepaRG_ACOX1: Life Technologies and Expression Analysis (LTEA) Assay for Peroxisomal acyl-coenzyme A oxidase 1 (ACOX1) gene using HepaRG (AID 2283467). The gist of the method:
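HepaRG, 48 h chemical exposure, 8-pt half-log series from 100 uM top, 0.5% DMSO vehicle, duplicates. Readout: ACOX1 mRNA by Fluidigm qRT-PCR, housekeeping-normalized; bidirectional fit vs DMSO baseline.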

Read-out in experiment [4]: Alkaline Phosphatase, Placental (ALPP) gene, ALPP (gene 250)
Briefly: LTEA_HepaRG_ALPP: Life Technologies and Expression Analysis (LTEA) Assay for Alkaline Phosphatase, Placental (ALPP) gene using HepaRG (AID 2283468).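 For AC50: differentiated human HepaRG liver cells in serum-free induction medium; ALPP transcript by TaqMan qRT-PCR normalized to ACTB GAPDH and POLR2A.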 In a few lines:
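Expression of ALPP was quantified by qRT-PCR against three housekeeping genes in human HepaRG cultures treated for 48 h with an eight-point concentration series up to 100 uM. Activity in either direction was fitted relative to 0.5% DMSO.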

Read-out in experiment [5]: Bcl-2 (BAD) gene, BAD (gene 572)
Briefly: LTEA_HepaRG_BAD: Life Technologies and Expression Analysis (LTEA) Assay for Bcl-2 (BAD) gene using HepaRG (AID 2283469). In a few lines: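 HepaRG, 48 h exposure, 8-pt half-log curve from 100 uM in 0.5% DMSO, duplicates. Readout: TaqMan qRT-PCR for BAD mRNA, housekeeping-normalised (ACTB/GAPDH/POLR2A); gain or loss fitted against DMSO baseline.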

Read-out in experiment [6]: adenosine kinase (ADK) gene, ADK (gene 132)
Description: LTEA_HepaRG_ADK: Life Technologies and Expression Analysis (LTEA) Assay for adenosine kinase (ADK) gene using HepaRG (AID 2283471). In a few lines: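 ADK expression quantified by qRT-PCR, normalised to three housekeeping genes, after 48 h exposure of HepaRG cells to eight concentrations (top 100 uM, half-log steps, duplicate, 0.5% DMSO). Up- or down-regulation fitted relative to vehicle.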

Read-out in another experiment: BCL2L11 (gene 10018)
Description: LTEA_HepaRG_BCL2L11: Life Technologies and Expression Analysis (LTEA) Assay for Bcl-2 (BCL2L11) gene using HepaRG (AID 2283473). In a few lines: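 Cells were plated, cultured 48 h, switched to serum-free induction medium, then dosed in duplicate for 48 h at eight half-log concentrations up to 100 uM. Lysates underwent RNA isolation and TaqMan qRT-PCR; gain or loss versus DMSO was fitted.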

Read-out in experiment [7]: Apolipoprotein A-V (APOA5) gene, APOA5 (gene 116519)
Description: LTEA_HepaRG_APOA5: Life Technologies and Expression Analysis (LTEA) Assay for Apolipoprotein A-V (APOA5) gene using HepaRG (AID 2283474). The gist of the method:
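Human liver HepaRG cells are treated 48 h with test chemicals (100 uM top, half-log dilutions, 0.5% DMSO). APOA5 mRNA induction or loss is measured by qRT-PCR relative to vehicle.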

Read-out in experiment [8]: Apoptosis regulator Bcl-2 (Homo sapiens) (UniProt P10415)
Briefly: LTEA_HepaRG_BCL2: Life Technologies and Expression Analysis (LTEA) Assay for Bcl-2 gene using HepaRG (AID 2283475). The gist of the method: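 Plated human HepaRG cells are exposed to test chemicals for 48 h across eight concentrations from 100 uM downward in half-log steps (0.5% DMSO). BCL2 expression is then measured by qRT-PCR with housekeeping normalisation and fitted bidirectionally against vehicle.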

Read-out in experiment [9]: Bcl-2 (BID) gene, BID (gene 637)
Description: LTEA_HepaRG_BID: Life Technologies and Expression Analysis (LTEA) Assay for Bcl-2 (BID) gene using HepaRG (AID 2283476). The gist of the method:
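Cells are plated, cultured 48 h, switched to serum-free induction medium, then dosed 48 h (100 uM top, half-log steps, 0.5% DMSO). RNA is isolated and BID expression read by qRT-PCR.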

Read-out in a further experiment: Caspase-3 (Homo sapiens) (UniProt P42574)
Briefly: LTEA_HepaRG_CASP3: Life Technologies and Expression Analysis (LTEA) Assay for cysteine-aspartic acid protease (CASP3) using HepaRG (AID 2283477). In a few lines:
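In HepaRG liver cells dosed for 48 h at up to 100 uM (eight-point, duplicate), CASP3 expression changes are scored by qRT-PCR. Activity is fitted in both directions with 0.5% DMSO as baseline.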

Read-out in experiment [10]: Cytochrome P450 (CYP1A2), CYP1A2 (gene 1544)
Briefly: LTEA_HepaRG_CYP1A2: Life Technologies and Expression Analysis (LTEA) Assay for Cytochrome P450 (CYP1A2) using HepaRG (AID 2283479).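 For AC50: TaqMan qRT-PCR transcript level normalized to ACTB GAPDH and POLR2A.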 The gist of the method: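 Assesses CYP1A2 mRNA in human HepaRG liver cells after 48 h chemical exposure at up to 100 uM. Values come from qRT-PCR with bidirectional curve fitting relative to DMSO.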

Read-out in experiment [11]: cysteine-aspartic acid protease (CASP8), CASP8 (gene 841)
Description: LTEA_HepaRG_CASP8: Life Technologies and Expression Analysis (LTEA) Assay for cysteine-aspartic acid protease (CASP8) using HepaRG (AID 2283480). The gist of the method:
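qRT-PCR readout of CASP8 mRNA, normalized to three housekeeping genes, after 48 h chemical exposure of HepaRG cells; 8-point half-log series, top 100 uM, 0.5% DMSO vehicle. Bidirectional curve fitting against DMSO baseline.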

Read-out in experiment [12]: Cytochrome P450 (CYP2B6), CYP2B6 (gene 1555)
Description: LTEA_HepaRG_CYP2B6: Life Technologies and Expression Analysis (LTEA) Assay for Cytochrome P450 (CYP2B6) using HepaRG (AID 2283481). The gist of the method: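 Using 48 h treatment of HepaRG cells in serum-free induction medium, concentrations spanned half-log steps from 100 uM in 0.5% DMSO vehicle. CYP2B6 mRNA induction or loss is scored by qRT-PCR against DMSO.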

Read-out in experiment [13]: Cytochrome P450 2C19 (Homo sapiens) (UniProt P33261)
Briefly: LTEA_HepaRG_CYP2C19: Life Technologies and Expression Analysis (LTEA) Assay for CYP2C19 using HepaRG (AID 2283482). In a few lines:
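Human HepaRG liver cells received test chemicals for 48 h (highest 100 uM, half-log dilutions in 0.5% DMSO). CYP2C19 mRNA induction or loss is read by multiplexed qRT-PCR and fitted in both directions versus vehicle.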

Read-out in experiment [14]: ATP-citrate lyase (ACLY), ACLY (gene 47)
Briefly: LTEA_HepaRG_ACLY: Life Technologies and Expression Analysis (LTEA) Assay for ATP-citrate lyase (ACLY) using HepaRG (AID 2283466). In a few lines:
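qRT-PCR readout of ACLY transcript after 48 h chemical treatment of HepaRG cells; expression normalized to three housekeeping genes. Eight-point half-log series, highest 100 uM, 0.5% DMSO vehicle. Gain or loss fitted against DMSO baseline.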

Read-out in experiment [15]: Bcl-2 (BAX) gene, BAX (gene 581)
Description: LTEA_HepaRG_BAX: Life Technologies and Expression Analysis (LTEA) Assay for Bcl-2 (BAX) gene using HepaRG (AID 2283470). The gist of the method: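 Cells were thawed, plated for 48 h, moved to serum-free induction medium and dosed for 48 h (highest concentration 100 uM, half-log steps, 0.5% DMSO). Total RNA was then analysed for BAX expression by qRT-PCR.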

Read-out in experiment [16]: Cytochrome P450 (CYP24A1), CYP24A1 (gene 1591)
Description: LTEA_HepaRG_CYP24A1: Life Technologies and Expression Analysis (LTEA) Assay for Cytochrome P450 (CYP24A1) using HepaRG (AID 2283478). In a few lines:
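Human liver HepaRG cultures receive each chemical for 48 h across an eight-point half-log series topping at 100 uM in 0.5% DMSO. Induction or suppression of CYP24A1 mRNA is scored relative to vehicle after housekeeping-gene normalization.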

Structures are written as SMILES. Several values for one entry are separate records, joined by “and”; a condition that tells them apart may be missing. Equal values may be shown once. Some compounds were tested as several samples or in several runs, with calls that do not always agree. Activity calls are given as the source filed them. Rule for the calls: active = hit-call score of the fitted dose curve at least 0.9, where 1 is the maximum; inactive = score below 0.9.

Chain of Cytochrome P450 2C19 (Homo sapiens) (P33261 whole entry, looked up): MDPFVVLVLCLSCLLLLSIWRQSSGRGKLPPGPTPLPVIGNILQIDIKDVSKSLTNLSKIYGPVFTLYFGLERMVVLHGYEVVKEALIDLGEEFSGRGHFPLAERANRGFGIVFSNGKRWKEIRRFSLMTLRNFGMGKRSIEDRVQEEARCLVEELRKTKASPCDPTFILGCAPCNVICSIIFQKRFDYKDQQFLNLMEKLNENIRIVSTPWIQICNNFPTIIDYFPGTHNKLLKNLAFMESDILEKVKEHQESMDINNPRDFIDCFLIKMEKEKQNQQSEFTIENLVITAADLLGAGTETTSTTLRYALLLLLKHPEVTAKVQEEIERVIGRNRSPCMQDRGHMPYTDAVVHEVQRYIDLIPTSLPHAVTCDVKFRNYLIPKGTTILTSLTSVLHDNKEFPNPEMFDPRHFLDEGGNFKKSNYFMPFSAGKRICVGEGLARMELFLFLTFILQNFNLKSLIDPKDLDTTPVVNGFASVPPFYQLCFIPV
Chain of Apoptosis regulator Bcl-2 (Homo sapiens) (P10415 whole entry, looked up): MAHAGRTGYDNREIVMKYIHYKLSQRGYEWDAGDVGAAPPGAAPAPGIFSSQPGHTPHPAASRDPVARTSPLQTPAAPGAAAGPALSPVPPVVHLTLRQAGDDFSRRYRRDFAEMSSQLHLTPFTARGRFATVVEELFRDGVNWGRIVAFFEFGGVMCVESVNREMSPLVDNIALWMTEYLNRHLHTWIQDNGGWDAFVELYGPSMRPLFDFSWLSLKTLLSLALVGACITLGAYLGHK
Chain of Broad substrate specificity ATP-binding cassette transporter ABCG2 (Homo sapiens) (Q9UNQ0 whole entry, looked up): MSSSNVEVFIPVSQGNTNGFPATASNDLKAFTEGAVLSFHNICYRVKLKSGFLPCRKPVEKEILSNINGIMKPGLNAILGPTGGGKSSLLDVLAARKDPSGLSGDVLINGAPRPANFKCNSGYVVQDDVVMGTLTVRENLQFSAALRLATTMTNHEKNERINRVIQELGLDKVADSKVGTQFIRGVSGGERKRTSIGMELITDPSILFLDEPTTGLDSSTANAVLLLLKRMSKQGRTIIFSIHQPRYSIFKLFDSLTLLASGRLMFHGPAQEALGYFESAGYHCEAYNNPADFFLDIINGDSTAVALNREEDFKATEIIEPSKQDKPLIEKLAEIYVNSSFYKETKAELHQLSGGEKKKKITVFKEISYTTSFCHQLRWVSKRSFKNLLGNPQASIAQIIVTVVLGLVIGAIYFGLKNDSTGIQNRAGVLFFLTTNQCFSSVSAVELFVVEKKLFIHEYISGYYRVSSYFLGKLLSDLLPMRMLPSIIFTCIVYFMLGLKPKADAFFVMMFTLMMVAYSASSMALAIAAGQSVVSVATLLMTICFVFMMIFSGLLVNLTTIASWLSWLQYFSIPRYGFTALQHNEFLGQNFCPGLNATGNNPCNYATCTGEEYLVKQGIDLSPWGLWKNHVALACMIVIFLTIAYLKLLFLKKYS
Chain of Caspase-3 (Homo sapiens) (P42574 whole entry, looked up): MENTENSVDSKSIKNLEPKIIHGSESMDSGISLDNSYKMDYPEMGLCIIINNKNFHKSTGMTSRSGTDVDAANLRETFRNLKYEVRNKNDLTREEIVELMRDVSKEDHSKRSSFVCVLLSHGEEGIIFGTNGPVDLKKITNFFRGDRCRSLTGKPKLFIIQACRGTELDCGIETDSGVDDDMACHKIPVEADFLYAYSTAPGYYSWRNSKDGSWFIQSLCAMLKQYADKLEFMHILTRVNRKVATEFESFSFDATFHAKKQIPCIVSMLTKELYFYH

As for `S=C(S)NCCNC(=S)S.[Mn+2].[S-]C([S-])=NCCN=C([S-])[S-].[Zn+2]`, the AC50 (usually the concentration at which the activity in the assay is half-maximal) in [1] is 1.09 µM (active) and 988 nM (active) and 1.44 µM (active); in experiment [2], 200 nM (active) and 267 nM (active) and 401 nM (active); in experiment [3], 799 nM (active) and 1.07 µM (active) and 953 nM (active); in [4], 25 µM (active); in experiment [6] it was 255 nM (active) and 1.08 µM (active) and 270 nM (active); with BCL2L11 (gene 10018), 3.84 µM (active). Moreover, the AC50 in experiment [7] was 1.22 µM (active) and 1.49 µM (active) and 1.99 µM (active); in experiment [8] it was 163 nM (active) and 351 nM (active) and 509 nM (active); in the experiment with Caspase-3 (Homo sapiens), 501 nM (active) and 990 nM (active); in experiment [10], 502 nM (active) and 444 nM (active) and 615 nM (active); in experiment [11], 1.18 µM (active) and 2.18 µM (active) and 1.55 µM (active); in experiment [12], 1.05 µM (active) and 1.1 µM (active) and 1.15 µM (active). Besides, the concentration at half-maximal activity (AC50) in experiment [13] is 1.4 µM (active) and 1.55 µM (active). Besides, the result (in experiment [4]; in [5]; with BCL2L11 (gene 10018); in experiment [9]; in the experiment with Caspase-3 (Homo sapiens)) was inactive.

With `CCOC(=O)NCCOc1ccc(Oc2ccccc2)cc1`, the compound was classed as inactive in experiment [1], in [14], in [3], in experiment [5], in [15] and in experiment [6]. Also, the call (with BCL2L11 (gene 10018); in experiment [9]; with Caspase-3 (Homo sapiens); in experiment [16]; in experiment [11]) was inactive. In addition, the AC50 in experiment [2] is 78 µM (active); in [4], 50 µM (active); in [7], 85.8 µM (active); in experiment [8] it was 82.1 µM (active); in experiment [10], 84.5 µM (active); in [12] it was 81.4 µM (active). Further, the AC50 in experiment [13] is 81.6 µM (active).

In the case of `OB(O)O`, the compound was classed as inactive in experiment [1], in experiment [2], in experiment [3], in experiment [4], in experiment [5] and in [15]. For the same compound, the call (in [6]; with BCL2L11 (gene 10018); in experiment [7]; in experiment [8]; in experiment [9]; with Caspase-3 (Homo sapiens)) was inactive. In addition, the call in experiment [10], in [11], in experiment [12] and in [13] was inactive.
